# Results published in PubChem BioAssay (NCATS).
# Inconclusive results are not listed. Unmarked numbers belong to inactive results. The source made the active and inactive calls. The call rests on the fitted dose curve; in most records, active means well fitted curve in the direction sought with a large enough effect; inconclusive means small, poorly fitted or top-dose-only effect, or another doubt; inactive means no such curve, though single readings can be large; an effect the other way counts as inactive or inconclusive.
# Test: qHTS assay to identify small molecule inhibitors of chordoma cells - UCH-1 (AID 1259355); further: nearly all actives have a fitted effect of over 55% in size
# Conditions: UCH-1 chordoma viability, CellTiter-Glo, 48 h, combination, with auranofin plus four topoisomerase inhibitors; series mostly up to 46.1 µM; activity, negative = inhibition: at the top concentration
# In short: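 Seed 800 cells per well; incubate overnight at 37 C, 5% CO2. Add test compounds (15 concentrations), then the auranofin–topoisomerase-agent combination. Incubate 48hr, add CellTiter-Glo, wait 30min, read luminescence.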
# On the % scale 0 is the no-effect control and ±100 the full control effect.
row,Structure (SMILES),"activity, negative = inhibition [%]"
1,O=C(O)/C=C/C(O)c1ccc(Cl)cc1 (stereo not given),-14.5
2,C[N+](C)(C)CCOP(=O)(O)OP(=O)([O-])OC[C@H]1O[C@@H](n2ccc(N)nc2=O)[C@H](O)[C@@H]1O,0.388
3,CC(N)C(=O)OC(C)(C)Cc1ccc(Cl)cc1 (stereo not given),-5.17
4,COc1ccc(/C=C/C(=O)Nc2ccccc2C(=O)O)cc1OC,8.07
5,Cc1ccccc1CNc1ncnc2c1ncn2C1OC(CO)C(O)C1O (stereo not given),5.45

# Test: qHTS assay to identify small molecule inhibitors of chordoma cells - UCH-2 (AID 1259356)
# Conditions: UCH-2 chordoma viability, CellTiter-Glo ATP luminescence, 48 h; series mostly up to 46.1 µM; activity change, negative = inhibition: at the top concentration
Structure (SMILES),"activity change, negative = inhibition",Potency
CCOc1ccc2nc(S(N)(=O)=O)sc2c1,9.05%,
[O-][n+]1ccccc1SSc1cccc[n+]1[O-],-0.0134%,
CCCSc1ccc2nc(NC(=O)OC)[nH]c2c1,-20.6% [at 20.6 µM],
CN1[C@@H]2CC[C@H]1CC(OC(c1ccccc1)c1ccccc1)C2 (stereo not given in full),,inactive

# Test: P-glycoprotein substrates identified in KB-8-5-11 adenocarcinoma cell line, qHTS therapeutic library screen (AID 1346987); further: nearly all actives have a fitted effect of over 65% in size; further: potency means the concentration at half of the fitted maximal effect
# Conditions: KB-8-5-11 (P-gp overexpressing) viability, CellTiter-Glo, 72 h; series mostly up to 44.5 µM; activity change, negative = cytotoxicity: at the top concentration
# In short: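 KB-8-5-11: colchicine-selected sub-line of KB-3-1 over-expressing P-gp; assay medium lacked colchicine. 72 h drug exposure at 37 degree C, CellTiter-Glo.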
Structure (SMILES),"activity change, negative = cytotoxicity",Potency,outcome
O=C(O)/C=C/C(O)c1ccc(Cl)cc1 (stereo not given),1.59%,,
C[N+](C)(C)CCOP(=O)(O)OP(=O)([O-])OC[C@H]1O[C@@H](n2ccc(N)nc2=O)[C@H](O)[C@@H]1O,,inactive,
Cc1c(N)c(=O)n(-c2ccccc2)n1C,-1.46% [at 17.3 µM],,
C#C[C@]1(O)CC[C@H]2[C@@H]3CCc4cc(O)ccc4[C@H]3CC[C@@]21C,,6.51 µM (active),
COC(=O)C1=C(C)NC(C)=C(C(=O)OCC(C)=O)C1c1ccccc1[N+](=O)[O-] (stereo not given),,7.31 µM (active),
O=C(Nc1ccc2c(c1)CCN(Cc1ncn[nH]1)C2)c1ccccc1-c1ccc(C(F)(F)F)cc1,-29.8%,,
CN(C)c1ccc(C(=C2C=CC(=[N+](C)C)C=C2)c2ccccc2)cc1,,23.1 µM (active),
Nc1ccc([N+](=O)[O-])cc1O,-3.75% [at 93.4 µM],,
O=C(O)Cc1cccc(-c2cc(CCCCCCc3ccc(O[C@H]4O[C@H](CO)[C@@H](O)[C@H](O)[C@@H]4O)c(-c4cccc(CC(=O)O)c4)c3)ccc2O[C@H]2O[C@H](CO)[C@@H](O)[C@H](O)[C@@H]2O)c1,3.65% [at 0.354 µM],,
O=C(O)CC1CC(c2ccccc2)=NO1 (stereo not given),-0.373% [at 17.3 µM],,
CC(N)C(=O)OC(C)(C)Cc1ccc(Cl)cc1 (stereo not given),13.6%,,
CCOc1ccc2nc(S(N)(=O)=O)sc2c1,4.47%,,
COC(=O)C1=C(C)NC(C)=C(C(=O)OC)C1c1cccc(NC(=O)NCCCN2CCC(c3cccc(OC)c3)CC2)c1,2.43%,,
O=[N+]([O-])c1ccc(CNc2nc(NCc3cccc(C(F)(F)F)c3)nc3nc[nH]c23)cc1,-14.7%,,
O=C(Nc1ccc2[nH]ncc2c1)C1CCC1,9.32%,,
CCN(CC)CCCCNc1ncc2cc(-c3c(Cl)cccc3Cl)c(NC(=O)NC(C)(C)C)nc2n1,,16.4 µM (active),
S=c1[nH]c2ccccc2s1,,inactive,
O=C(CS)Nc1ccccc1,11.1%,,

Structure (SMILES),"activity change, negative = cytotoxicity",Potency,outcome
CCNc1nc2c(ncn2[C@H]2C[C@H](O)[C@@H](CO)O2)c(=O)[nH]1,0.534%,,
CC(=O)SCC(CC(=O)c1ccc(C)cc1)C(=O)O (stereo not given),,,inactive
CCCCCCCCCCCC(=O)[O][Sn]([CH2]CCC)([CH2]CCC)[O]C(=O)CCCCCCCCCCC,-18.6%,,
N=C(N)N,2.74%,,
CCNC(=O)[C@H]1O[C@@H](n2cnc3c(N)nc(NCCc4ccc(CCC(=O)O)cc4)nc32)[C@H](O)[C@@H]1O,-1.5%,,
NCCO,7.75% [at 93.4 µM],,
COc1ccc(/C=C/C(=O)Nc2ccccc2C(=O)O)cc1OC,,inactive,
N#C/C(=C\c1ccc(O)c(O)c1)C(=O)NCCCc1ccccc1,1.58%,,
CCCCN(CC)c1nc(C)nc2c1c(C)cn2-c1c(C)cc(C)cc1C,-24.2%,,
CC(C)Cc1ccc([C@H](C)C(=O)O)cc1,9.97%,,
CN(C)c1ccc(N=NS(=O)(=O)O)cc1,11.5% [at 93.4 µM],,
[O-][n+]1ccccc1SSc1cccc[n+]1[O-],,7.31 µM (active),
CC(=O)c1ccc(OCC(=O)N2CCCCC2)cc1,,,inactive
Nc1ccc(O)c([N+](=O)[O-])c1,-7.67% [at 93.4 µM],,
CN(CCCOc1ccc(Cc2ccccc2)cc1)CCC(=O)O,,,inactive
CCCSc1ccc2nc(NC(=O)OC)[nH]c2c1,,0.556 µM (active),
CO[C@@]1(NC(=O)Cc2cccs2)C(=O)N2C(C(=O)O)=C(COC(N)=O)CS[C@@H]21,,inactive,
CN1[C@@H]2CC[C@H]1CC(OC(c1ccccc1)c1ccccc1)C2 (stereo not given in full),-14.8%,,
